# This is part of a sample that, as a whole, favours compounds with a hit. Of some 83,000 tested, about 20% had one in any assay.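 Negative percent growth values reflect cell death: -40 means 40% of the cells present at the start died, and -100 means all died.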 Calls of active or inactive are those of the source.
# Test system: BT-549 breast
# Test: NCI-60 one-dose screen, 48 h (100 = growth as untreated, 0 = no growth, -100 = all killed)
# Conditions: 10 µM
# Description: Growth inhibition of the BT-549 human tumor cell line is measured as a screen for anti-cancer activity. Cells are grown in 96 well plates and exposed to the test compound for 48 hours. Compounds are tested at a single concentration, which is 10^-5 M for most compounds. The reported endpoint is percent growth (GI% or GIPRCNT), where numbers from 0 - 100% represent growth inhibition, and numbers from -100% - 0 represent cell death. For example, a value of 40 represents 60% growth inhibition. A value of 0 means no net growth occurred over the course of the experiment. A value of -40 indicates 40% of cells at the beginning of the experiment died by the end of the experiment. A value of -100 means all cells are dead at the end of the experiment.
# NCI-60 Human Tumor Cell Lines Screen was performed using the standard one-dose NCI protocol, which is described in more detail at https://dtp.cancer.gov/discovery_development/nci-60/default.htm.
# Compounds with GIPRCNT values below 10 were considered active. Activity score was based on GIPRCNT using the following formula: […]
# Score is 0 for GIPRCNT values of 100 or above, 50 for GIPRCNT values of 0, and 100 for GIPRCNT values of -100.
row,Compound,growth
1,COc1cc2c3c(n(CCCN4CCOCC4)c(=O)c2cc1OC)-c1nc2c(cc1C3=O)OCO2,4.91% (active)
2,CC1(c2ccccc2)NC(=O)N(CC(=O)Nc2ccc(C(=O)/C=C/C=C/c3ccccc3)cc2)C1=O (stereo not given),38.9% (inactive)
3,O=S(=O)(Nc1ncccn1)c1ccc(-n2c(-c3ccccc3)nc(-c3ccccc3)c2-c2ccccc2)cc1,69% (inactive)
4,COc1cc(/C=C/C(=O)c2ccc(C(F)(F)F)cc2)ccc1Oc1nc(Nc2ccc(F)cc2)nc(N(C)C)n1,90.9% (inactive)
5,C=C1CCC2C3(C)COC(c4cc(F)cc(F)c4)OC3CCC2(C)C1C/C=C1/C(=O)OCC1O (stereo not given),-81.1% (active)
6,COc1ccccc1C(=O)NNC(=O)CSc1nc2c(c(=O)[nH]1)CCCC2,101% (inactive)
7,CC1=C2C(=C[C@@](C)(COCOCCCl)[C@@H]2O)C(=O)[C@](C)(O)C12CC2,-81.2% (active)
8,COc1cc(Cn2c(C(F)(F)F)cc3c(Cl)ncnc32)ccn1,-15.9% (active)
9,COc1ccc([C@H]2C(C(=O)c3ccc(Cl)cc3)C3(N[C@@H]2c2ccccc2)C(=O)Nc2ccc(Br)cc23)cc1 (stereo not given in full),21.9% (inactive)
10,O=C(NO)c1ccc(Cn2ccc3c(NCc4ccccc4)ncnc32)cc1,-22% (active)
11,S=c1nc(-c2ccccc2)cc(-c2cc3ccccc3nc2Cl)[nH]1,51.9% (inactive)
12,Cc1ccc(-c2ccc(SCC(=O)Nc3ccc(S(N)(=O)=O)cc3Br)nn2)cc1,14.2% (inactive)
13,CCN1CCN(Cc2ccc(C(=O)Nc3cccc(-c4cn(-c5ccc6oc(=O)ccc6c5)nn4)c3)cc2C(F)(F)F)CC1,-79.2% (active)
14,CC(=O)c1ccc(Nc2nc(SC(C)C)nc(-c3ccccc3)c2C#N)cc1,90.7% (inactive)
15,O=C(c1ccc(Cl)cc1)C1[C@H](c2ccc(Br)cc2)[C@@H](c2ccccc2)NC12C(=O)Nc1ccc(Cl)cc12 (stereo not given in full),-57.1% (active)
16,COc1ccc(/C=C/C(=O)c2ccc(N3CCN(C)CC3)cc2)c(C(F)(F)F)c1,40.7% (inactive)
17,Cc1cccc(-c2nc(Nc3ccccc3C(=O)O)c3ccccc3n2)c1,-0.675% (active)
18,O=C1Nc2cc(-c3ccc(NC(=O)c4cccs4)cc3)ccc2/C1=C/c1ccc[nH]1,91.7% (inactive)
19,CCCCSc1nc(Nc2ccc(/C(C)=N/NC(N)=S)cc2)c(C#N)c(-c2ccccc2)n1,31.1% (inactive)
20,O=c1[nH]c2ccccc2cc1CSc1ccc(Nc2nccc(-c3ccc4c(c3)OCO4)n2)cc1,65.5% (inactive)

row,Compound,growth
1,Cc1cc(C)nc(SCC(=O)Nc2ccc(S(N)(=O)=O)cc2)n1,132% (inactive)
2,CN1CCN(c2ccc(Nc3nc(NCCCNC(=O)C4CCCCC4)c4sccc4n3)cc2)CC1,69.1% (inactive)
3,O=C(c1ccc([N+](=O)[O-])c([N+](=O)[O-])c1O)n1[nH]c(=O)c2ccccc2c1=O,51.2% (inactive)
4,O=C(Cc1ccc2c(c1)CN(C1CCC(=O)NC1=O)C2=O)NCCc1ccccc1 (stereo not given),-37.2% (active)
5,CCN1CCN(c2ccc(NC(=O)Nc3ccc4c(c3F)CCN4c3ccnc(C(=O)NC)c3)cc2C(F)(F)F)CC1,-39.7% (active)
6,CC(=O)NCC1=C(C)C=C2C(=O)[C@](C)(O)C3(CC3)C(C)=C21,-46.5% (active)
7,O=C(c1ccccc1)n1ccc(-c2cc3cc(Br)ccc3oc2=O)n1,39.2% (inactive)
8,O=C(CNc1nc(-c2ccccc2)cs1)Nc1cccc([N+](=O)[O-])c1,-73.1% (active)
9,COc1ccc(NC(=O)Nc2ccc(OCC(=O)N=Nc3c(O)[nH]c4ccc([N+](=O)[O-])cc34)cc2)cc1,27.5% (inactive)
10,Cc1noc2c(Cc3ccccc3)nn(CC(=O)N/N=C/c3ccc(Cl)cc3)c(=O)c12,89.4% (inactive)
11,CCN(CC)CCOc1ccc(C(=C(C)c2ccccc2)c2ccc(OCCN(CC)CC)cc2)cc1,50.4% (inactive)
12,COc1ccc(CN2[C@H](C(=O)NCCCCCCC(=O)NO)Cc3c([nH]c4ccccc34)[C@H]2C2CC2)cc1,25.5% (inactive)
13,O=C(/C=C/Nc1ccccc1)c1ccc2c(c1)Nc1ccccc1S2,95.6% (inactive)
14,O=C(Nc1ccc(I)cc1)Nc1nc2ccc([N+](=O)[O-])cc2s1,-99.6% (active)
15,Cc1noc2c(Cc3ccccc3)nn(CC(=O)N/N=C/c3ccc(Br)cc3)c(=O)c12,87.2% (inactive)
16,Nc1nnc(-c2c[nH]c3ncccc23)c(-c2c[nH]c3ccc(Br)cc23)n1,38.6% (inactive)
17,Cc1ccc(-c2cc(C(=O)N=Nc3c(O)[nH]c4ccccc34)c3ccccc3n2)cc1,34.5% (inactive)
18,Cc1ccc(CSc2nc(Cl)c(C#N)c(-c3ccc(F)cc3)n2)cc1,56.4% (inactive)
19,Cc1cccc2cc(-c3cc(-c4ccccc4)nc(=S)[nH]3)c(Cl)nc12,53.1% (inactive)
20,O=C(CSc1nnc(-c2ccc3nc(-c4ccccc4)[nH]c3c2)o1)Nc1ccc(Br)cc1,95.9% (inactive)

# From PubChem BioAssay (NCI)
